A selection: hits, their analogues and other compounds. The true share with any hit is near 1.6%.
KCNQ2 block – inhibitors of rat KCNQ2 potassium channel; O88943; CHO-K1 KCNQ2, FluxOR thallium flux, 20 min; active compounds read low; B-score at 10 µM; 1.1% of 310,000 active; AID 2156;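 active = fluorescence ratio B-score at most minus 3 library SDs, with starting brightness B-score within 2 library SDs, cut at about -5.5 in these data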
Target sequence (O88943 whole entry, looked up): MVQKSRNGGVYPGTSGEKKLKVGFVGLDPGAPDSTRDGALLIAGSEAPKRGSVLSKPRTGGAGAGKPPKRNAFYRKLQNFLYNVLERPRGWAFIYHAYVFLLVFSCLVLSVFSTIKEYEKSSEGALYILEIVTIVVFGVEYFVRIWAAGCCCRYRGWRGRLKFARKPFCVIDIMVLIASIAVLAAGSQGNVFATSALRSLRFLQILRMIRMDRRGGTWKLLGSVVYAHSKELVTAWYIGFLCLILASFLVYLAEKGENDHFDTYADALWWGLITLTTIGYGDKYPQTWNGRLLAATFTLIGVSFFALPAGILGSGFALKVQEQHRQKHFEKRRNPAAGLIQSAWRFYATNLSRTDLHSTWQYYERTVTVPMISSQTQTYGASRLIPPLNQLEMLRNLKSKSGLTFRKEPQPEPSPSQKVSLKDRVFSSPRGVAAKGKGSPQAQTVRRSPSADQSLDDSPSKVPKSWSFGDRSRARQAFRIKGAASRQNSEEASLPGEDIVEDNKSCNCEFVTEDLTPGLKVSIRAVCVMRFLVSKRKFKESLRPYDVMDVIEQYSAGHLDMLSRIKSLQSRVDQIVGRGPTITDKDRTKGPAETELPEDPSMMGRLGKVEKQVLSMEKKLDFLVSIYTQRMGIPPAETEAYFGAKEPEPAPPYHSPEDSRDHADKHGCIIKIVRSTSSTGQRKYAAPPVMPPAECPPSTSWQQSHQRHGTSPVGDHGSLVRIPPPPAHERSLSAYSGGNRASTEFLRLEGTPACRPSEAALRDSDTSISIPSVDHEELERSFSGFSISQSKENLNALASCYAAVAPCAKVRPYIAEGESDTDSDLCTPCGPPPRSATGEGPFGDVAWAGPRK
KCNQ2 enhance – KCNQ2 (rat) channel potentiation | O88943 | AID 2239 | 0.54% of 310,000 active | B-score at 10 µM | CHO-K1 KCNQ2, FluxOR thallium flux fluorescence; active compounds read high;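 active = fluorescence ratio B-score at least 3 SD of library B-scores, with initial fluorescence B-score within 3 of them, cut at about 5.3 in these data; same plate scores as AID 2156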;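 also: B-score of peak minus minimum over baseline fluorescence ratio after K+ and Tl+ stimulus; positive B-score means potentiation of KCNQ2 with more thallium influx and brighter signal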
KCNQ2 block conf – confirmation of rat KCNQ2 potassium channel inhibitors; shares compounds with KCNQ2 block; KCNQ2-expressing cells, thallium flux, inhibition; active compounds read low; activity change, negative = inhibition, % at 10 µM; 57% of 1,000 active;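 also: 0% = vehicle wells and values are ratio percent relative to vehicle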
KCNQ1 spec – KCNQ2 inhibitor that also affects human KCNQ1 channel; shares compounds with KCNQ2 block; KCNQ1-expressing cells, FluxOR thallium flux fluorescence; active compounds read low; activity change, negative = inhibition, % at 10 µM; 15% of 1,000 active; AID 493026;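 active = activity change at least 3 SD of negative controls below their mean in both duplicate wells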;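 also: CHO cells stably transfected with KCNQ1 and depolarized by potassium stimulus; peak minus minimum fluorescence over baseline after thallium addition; 0% = vehicle negative control and -100% = blank without thallium stimulus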
CHO parental ctr – activity in parental CHO cells lacking KCNQ2 | shares compounds with KCNQ2 block | thallium flux counter-screen; active compounds read low | activity change, % at 10 µM | 14% of 1,000 active | AID 493029;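 also: 0% = vehicle negative controls with stimulus buffer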
KCNQ2 inh confirm – blocks rat KCNQ2 current in automated patch clamp | AID 588531 | 49% of 550 active | KCNQ2-expressing cells | calls only at 10 µM | shares compounds with KCNQ2 block
The depositor's hits bear a star. Unless noted, no rule for the calls is given here.

COc1cccc(CNc2cc(C)ccn2)c1O was read as KCNQ2 block inactive and KCNQ2 enhance 0.73.
For Cc1ccc(N(CCC(=O)O)S(=O)(=O)c2ccccc2)cc1 the results were KCNQ2 block inactive and KCNQ2 enhance 0.81.
Screening COCCCNC(=O)C(=O)Nc1cc2c3c(c1)CCN3C(=O)CC2 returned KCNQ2 block inactive.
For O=C(COc1coc(CN2CCN(c3ccccc3)CC2)cc1=O)Nc1ccc(F)cc1 the results were KCNQ2 block inactive.
For CN1CCN(c2ccc(Cl)cc2NC(=O)c2cccc(S(=O)(=O)N(C)C)c2)CC1 the results were KCNQ2 block inactive.
`Cn1nc(C(F)(F)F)c(/C=N/OC(=O)c2ccccc2)c1Cl` gave KCNQ2 block inactive.
For CC(=O)N1CCOc2ccc(S(=O)(=O)N3CCN(c4cc(C)ccc4C)CC3)cc21 the results were KCNQ2 block inactive.
`Cc1onc(-c2ccccc2Cl)c1C(=O)NCCn1c(C)cc2ccccc21` gave KCNQ2 block -12*, KCNQ2 enhance -12, KCNQ2 block conf -36%*, KCNQ1 spec inactive, CHO parental ctr inactive and KCNQ2 inh confirm active.
Screening CC(C)N(Cc1nccn1C)C(=O)c1ccc2oc(Cc3ccccc3)nc2c1 returned KCNQ2 block inactive.
CN(c1ccccc1C(=O)Nc1cccc(Br)c1)S(=O)(=O)c1ccccc1 was read as KCNQ2 block -6.7*, KCNQ2 enhance -6.7, KCNQ2 block conf inactive, KCNQ1 spec inactive and CHO parental ctr inactive.
Nc1nonc1-n1nnc(C(=O)N/N=C/c2cccc(Cl)c2)c1-c1cccs1 was read as KCNQ2 block inactive and KCNQ2 enhance 0.35.
Screening CCCC1(C(=O)OC)NC(c2ccc(OC)c(OC)c2)C2C(=O)N(c3cccc(C(C)=O)c3)C(=O)C21 (stereo not given) returned KCNQ2 block inactive.
CSCCC(=O)N1CCN(CC(=O)N2CCCC2)CC1 was read as KCNQ2 block inactive.
For O=C(N=C1SC2CS(=O)(=O)CC2N1c1cc(Cl)ccc1Cl)C1CCCO1 (stereo not given) the results were KCNQ2 block inactive and KCNQ2 enhance 0.39.
`Cc1noc(C)c1COC(=O)CCOc1ccccc1` gave KCNQ2 block inactive and KCNQ2 enhance 1.1.
Screening COc1ccc(-c2noc(CSc3nnc(Cc4ccccc4)n3-c3ccc(Cl)cc3)n2)cc1 returned KCNQ2 block inactive.
Screening N#Cc1c(Cl)nsc1NC(=O)c1ccccc1 returned KCNQ2 block inactive and KCNQ2 enhance 1.1.
For CCCn1c(=O)c(C(=O)NCCc2ccccc2)c(O)c2ccccc21 the results were KCNQ2 block inactive.
`O=C(COc1ccccc1Cl)NNC(=O)c1ccc2nc[nH]c2c1` gave KCNQ2 block inactive.
For CC(=O)c1sc(NC(=O)C2CSC3(C)CCC(=O)N23)nc1-c1ccccc1 (stereo not given) the results were KCNQ2 block inactive.
For O=C(NCCSCc1c(F)cccc1Cl)c1ccc(CN2CCOCC2)cc1 the results were KCNQ2 block inactive and KCNQ2 enhance 1.1.
Cc1ccc2[nH]c(=O)c(C(c3nnnn3C3CCCC3)N3CCCc4ccccc43)cc2c1 (stereo not given) was read as KCNQ2 block inactive and KCNQ2 enhance 0.06.
For O=C(NCC(c1cccs1)N1CCOCC1)c1ccccc1NS(=O)(=O)c1cc([N+](=O)[O-])ccc1Cl (stereo not given) the results were KCNQ2 block inactive.
CN(C)C(C(=O)Nc1cc(Cl)cc(Cl)c1)c1ccccc1 (stereo not given) was read as KCNQ2 block -8.3*, KCNQ2 enhance -8.3, KCNQ2 block conf -29%*, KCNQ1 spec inactive, CHO parental ctr inactive and KCNQ2 inh confirm active.
For CCOc1ccccc1NC(=O)C(NCCc1ccc(OC)cc1)c1ccccc1 (stereo not given) the results were KCNQ2 block inactive.
For Cn1cc(/C=N/n2cnc3sc4c(c3c2=O)CCCC4)c2ccccc21 the results were KCNQ2 block -9.2*, KCNQ2 enhance -9.2, KCNQ2 block conf inactive, KCNQ1 spec inactive and CHO parental ctr inactive.
Screening C=CCNC(=O)c1c2c(nc3ccccc13)-c1ccccc1CC2 returned KCNQ2 block -7.6*, KCNQ2 enhance -7.6, KCNQ2 block conf inactive, KCNQ1 spec inactive and CHO parental ctr inactive.
Screening O=[N+]([O-])c1cc([N+](=O)[O-])c2c(=Nc3ccccc3)n(-c3ccccc3)n(O)c2c1 returned KCNQ2 block -9.8*, KCNQ2 enhance -9.8, KCNQ2 block conf -34%*, KCNQ1 spec -40%*, CHO parental ctr -28%* and KCNQ2 inh confirm active.
CCCCN(CC)CCNC(=O)c1cc2c(-c3ccc(Cl)cc3)nn(C)c2s1 was read as KCNQ2 block -8.4*, KCNQ2 enhance -8.4, KCNQ2 block conf -35%*, KCNQ1 spec inactive, CHO parental ctr inactive and KCNQ2 inh confirm inactive.
For Cc1ccc2nc(C)cc(C(=O)N/N=C/c3ccncc3)c2c1 the results were KCNQ2 block inactive and KCNQ2 enhance 0.06.
COc1ccccc1-c1cc(C(F)(F)F)n2ncc(C(=O)N3CCc4ccccc4C3)c2n1 was read as KCNQ2 block -7.6*, KCNQ2 enhance -7.6, KCNQ2 block conf inactive, KCNQ1 spec inactive and CHO parental ctr inactive.
For CC(C)(C)c1ccc(-c2nnc(SCCC#N)n2C2CCCC2)cc1 the results were KCNQ2 block -8.5*, KCNQ2 enhance -8.5, KCNQ2 block conf -28%*, KCNQ1 spec inactive, CHO parental ctr inactive and KCNQ2 inh confirm inactive.
Cc1cccc(-c2nc(CS(=O)CC(=O)N3CC(C)CC(C)C3)c(C)o2)c1 (stereo not given) was read as KCNQ2 block inactive and KCNQ2 enhance 0.19.
Screening COc1ccccc1NC(=O)COc1coc(CN2CCN(c3ccccc3)CC2)cc1=O returned KCNQ2 block inactive.
`O=C(c1cnn2c(C(F)(F)F)cc(-c3ccco3)nc12)N1CCCCCC1` gave KCNQ2 block inactive and KCNQ2 enhance 0.19.
`COc1ccc2c(O)c(-c3c(C)cc(C)cc3C)c(=O)[nH]c2c1` gave KCNQ2 block inactive.
`Cc1cccc(-c2cc3nc(-c4ccccc4)cc(N4CCC5(CC4)OCCO5)n3n2)c1` gave KCNQ2 block -8.1*, KCNQ2 enhance -8.1, KCNQ2 block conf -30%*, KCNQ1 spec inactive, CHO parental ctr inactive and KCNQ2 inh confirm inactive.
Screening CSc1nc(Cl)c(Cc2ccc(OC(C)C)cc2)c(N2CCOCC2)n1 returned KCNQ2 block -11*, KCNQ2 enhance -11, KCNQ2 block conf inactive, KCNQ1 spec inactive and CHO parental ctr inactive.
N#Cc1nc(COc2ccc(F)cc2)oc1N1CCN(Cc2ccccc2)CC1 was read as KCNQ2 block -7*, KCNQ2 enhance -7, KCNQ2 block conf -16%*, KCNQ1 spec inactive, CHO parental ctr inactive and KCNQ2 inh confirm active.
